Assay outcomes from PubChem.
TEAD-YAP block: TEAD-YAP interaction inhibition; inhibition, % at 9.12 µM; 640,000 tested, 1.4% active; HEK-TIYL cells, TEAD-Gal4/YAP UAS-luciferase luminescence; AID 1259422; in the data active = inhibition above about 32%;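 note: 0% = median of test compound wells and 100% = reference inhibitor wells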
FBW7 activator: human FBW7 E3 ligase activation, primary screen. AlphaScreen FBW7–phospho-cyclin E peptide binding, activator screen. 650,000 tested, 0.13% active. AID 1259310. normalized activity (activation), % at 26.1 µM; in the data active = normalized activity above about 1.9%;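 note: purified mutant Fbw7 with reduced substrate affinity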
GPR151 ag: activators of human GPR151 | PathHunter beta-arrestin GPR151 cells, luminescence | activation, % at 11.2 µM | 650,000 tested, 1% active; in the data active = activation above about 4.9%;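 note: 0% = median of compound wells and 100% = cells with positive control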
MITF primary: inhibitors of human MITF; 650,000 tested, 0.91% active; AlphaScreen MITF homodimerization, bead proximity signal; O75030; inhibition, % at 2.6 µM; AID 1259374; in the data active = inhibition above about 50%;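 note: 0% = vehicle wells with protein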
Target sequence (O75030 whole entry, looked up): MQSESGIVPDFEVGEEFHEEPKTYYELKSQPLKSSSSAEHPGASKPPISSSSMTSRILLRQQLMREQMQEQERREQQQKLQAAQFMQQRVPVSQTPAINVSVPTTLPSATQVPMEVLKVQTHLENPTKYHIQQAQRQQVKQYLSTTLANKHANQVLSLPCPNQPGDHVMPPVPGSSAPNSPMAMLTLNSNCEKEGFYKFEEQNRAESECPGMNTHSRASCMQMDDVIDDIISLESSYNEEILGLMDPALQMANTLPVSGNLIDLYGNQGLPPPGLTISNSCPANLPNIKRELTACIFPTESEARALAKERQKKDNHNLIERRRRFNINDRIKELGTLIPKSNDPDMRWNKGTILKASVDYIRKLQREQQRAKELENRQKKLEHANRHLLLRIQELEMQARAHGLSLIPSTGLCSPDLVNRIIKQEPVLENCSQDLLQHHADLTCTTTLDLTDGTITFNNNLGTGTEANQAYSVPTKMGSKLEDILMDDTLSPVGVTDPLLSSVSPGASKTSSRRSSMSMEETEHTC
MITF inh conf: human MITF inhibition, confirmation. shares compounds with MITF primary. AlphaScreen MITF homodimerization, biotin/His-MITF beads. inhibition, % at 2.6 µM. 4,700 tested, 16% active;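 active = inhibition above a cutoff derived from the DMSO control wells, cut at about 28% in these data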;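 note: 0% = MITF dimer wells with DMSO only; inhibitors lower the bead chemiluminescence by keeping MITF from dimerizing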
AlphaScreen DR: counter-screen: compounds optically interfering with AlphaScreen. shares compounds with MITF primary. AlphaScreen optical interference counterscreen, cell-free. IC50, µM. 480 tested, 6% active. AID 1259373; call rule not given here
AS interf ctr: counter-screen: compounds optically interfering with AlphaScreen; AID 1259376; inhibition, % at 2.6 µM; shares compounds with MITF primary; LysRS AlphaScreen counterscreen, signal interference, triplicate; 4,700 tested, 7.6% active;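 active = inhibition above a cutoff derived from the DMSO control wells, cut at about 30% in these data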
Numbers without * were called inactive. Compounds with a hit are over-represented: about 3.4% of the library has one in this group of screens.

What do the screens show for `COc1ccc(CN2CCN(Cc3cccc(C)c3)CC2)c(OC)c1`?
TEAD-YAP block: -4.1; FBW7 activator: -0.2; GPR151 ag: -1.5; MITF primary: 68.8*; MITF inh conf: -1.1; AS interf ctr: 3.2

How did CN(CCc1ccccn1)Cc1cccc(F)c1 do in these assays?
TEAD-YAP block: -6.5; FBW7 activator: -0.1; GPR151 ag: 0.2; MITF primary: 73.2*; MITF inh conf: 7.3; AS interf ctr: 19.2

What do the screens show for `O=C(Cc1noc2ccccc12)N1CCN(c2ccc(-c3ccccn3)nn2)CC1`?
TEAD-YAP block: 21.0; FBW7 activator: -1.5; GPR151 ag: -2.6; MITF primary: 125.8*; MITF inh conf: 112.0*; AS interf ctr: 100.6*

How did CC1CCCC(N2CCN(C(=O)c3ccncc3)CC2)C1 (stereo not drawn) do in these assays?
TEAD-YAP block: -5.0; FBW7 activator: -0.1; GPR151 ag: 1.7; MITF primary: 53.1*; MITF inh conf: -6.0; AS interf ctr: -5.2

How did CC(=O)c1cc(C(=O)N2CCc3nnc(Cc4ccccc4)n3CC2)cs1 do in these assays?
TEAD-YAP block: -1.0; FBW7 activator: 0.0; GPR151 ag: 2.4; MITF primary: -2.2

Results for O=c1c2cc(Cl)ccc2[nH]c(=S)n1C1CCCCC1 ?
TEAD-YAP block: 2.5; FBW7 activator: 0.1; GPR151 ag: 0.6; MITF primary: 8.4

What do the screens show for `Cc1ccc(N2C(=O)/C(=C/c3ccc(Cl)cc3)C=C2c2ccccc2)c(C)c1`?
TEAD-YAP block: -6.5; FBW7 activator: 0.3; GPR151 ag: 1.5; MITF primary: 21.9

What do the screens show for `CN(C)CC(C)(C)CNC(=O)C1CCN(Cc2ccccc2Cl)CC1`?
TEAD-YAP block: 2.1; FBW7 activator: -0.1; GPR151 ag: -0.3; MITF primary: 62.8*; MITF inh conf: -20.2; AS interf ctr: -1.5

What do the screens show for `Cn1c(-c2ccc(F)cc2)cnc1NCc1cccc([N+](=O)[O-])c1`?
TEAD-YAP block: -1.8; FBW7 activator: 0.2; GPR151 ag: -0.1; MITF primary: 58.8*; MITF inh conf: -4.2; AS interf ctr: -4.5

What do the screens show for `CC(C)NC(=O)/C(C#N)=C/c1ccc(-c2ccc([N+](=O)[O-])cc2Br)o1`?
TEAD-YAP block: -18.4; FBW7 activator: -0.1; GPR151 ag: 0.5; MITF primary: 72.6*; MITF inh conf: 76.6*; AlphaScreen DR: >7.06; AS interf ctr: -20.2

Results for O=C(OCc1cc(=O)oc2ccc3ccccc3c12)c1ccc(O)cc1 ?
TEAD-YAP block: -11.0; FBW7 activator: -0.1; GPR151 ag: 1.3; MITF primary: -7.3

How did CCOC(=O)c1cccc(NC(=O)CCc2nc(-c3ccc(OC)cc3)no2)c1 do in these assays?
TEAD-YAP block: 11.9; FBW7 activator: 0.0; GPR151 ag: -0.2; MITF primary: -24.7

Results for O=C1NC(=O)C(Cc2cc(Cl)c3cccnc3c2O)C(=O)N1 ?
TEAD-YAP block: 3.1; FBW7 activator: -0.2; GPR151 ag: 0.6; MITF primary: 57.7*; MITF inh conf: 82.1*; AS interf ctr: 84.6*

How did CC1(C2CCN(C(=O)c3cc(Cl)ccc3F)CC2)NC(=O)N(Cc2ccsc2)C1=O (stereo not drawn) do in these assays?
TEAD-YAP block: -2.4; FBW7 activator: -0.1; GPR151 ag: 0.3; MITF primary: 9.6

How did Cc1ccc(NC(=O)NCc2noc3ccccc23)nc1 do in these assays?
TEAD-YAP block: 4.2; FBW7 activator: 0.0; GPR151 ag: -1.5; MITF primary: 4.3

What do the screens show for `Cc1[nH]ncc1-c1ccc(NC(=O)[C@@H]2Cc3ccccc3CN2)c(OCCN(C)C)c1`?
TEAD-YAP block: -3.5; FBW7 activator: -0.2; GPR151 ag: -0.9; MITF primary: 66.5*; MITF inh conf: 6.2; AS interf ctr: 9.2

What do the screens show for `CCN(CC)CCCOc1ccccc1[N+](=O)[O-]`?
TEAD-YAP block: -11.6; FBW7 activator: 0.0; GPR151 ag: -0.5; MITF primary: 5.5

How did CCn1c(C)nc2cc(C(=O)NNC(=O)COc3cccc(Br)c3)ccc21 do in these assays?
TEAD-YAP block: 0.8; FBW7 activator: 0.0; GPR151 ag: 2.5; MITF primary: 85.6*; MITF inh conf: 1.0; AS interf ctr: -2.2

How did Cc1occc1C(=O)N/N=C/C1CC=CCC1 (stereo not drawn) do in these assays?
TEAD-YAP block: -45.4; FBW7 activator: 0.2; GPR151 ag: -3.7; MITF primary: 81.3*; MITF inh conf: -10.1; AS interf ctr: -5.3

How did Cc1cc(C)n(CC(O)CN(c2cccc([N+](=O)[O-])c2)S(=O)(=O)c2ccccc2)n1 (stereo not drawn) do in these assays?
TEAD-YAP block: -0.6; FBW7 activator: 0.0; GPR151 ag: 0.7; MITF primary: 10.6

What do the screens show for `O=C(N/N=C/c1ccc(Cl)cc1)c1n[nH]c2c1CCCC2`?
TEAD-YAP block: 19.2; FBW7 activator: 0.1; GPR151 ag: 0.0; MITF primary: 16.5

Results for O=C(NC(=S)N1CCCCC1CO)c1cccs1 (stereo not drawn) ?
TEAD-YAP block: 2.4; FBW7 activator: 0.0; GPR151 ag: 0.6; MITF primary: 1.2

How did CC(=O)Nc1cccc(-c2csc(NCc3ccccc3)n2)c1 do in these assays?
TEAD-YAP block: -3.7; FBW7 activator: 0.2; GPR151 ag: 0.3; MITF primary: 84.8*; MITF inh conf: 9.4; AS interf ctr: 8.9

How did COc1ccc(CN2CCN(Cc3ccc(OC)c(Br)c3)CC2)c(OC)c1 do in these assays?
TEAD-YAP block: -8.9; FBW7 activator: -0.2; GPR151 ag: 0.4; MITF primary: 63.1*; MITF inh conf: 1.8; AS interf ctr: 5.3

What do the screens show for `CN(CCc1ccccn1)Cc1ccc2c(c1)OCO2`?
TEAD-YAP block: 4.4; FBW7 activator: 0.3; GPR151 ag: 0.2; MITF primary: 62.7*; MITF inh conf: 8.2; AS interf ctr: 15.3

Results for Fc1cccc(F)c1CN1CCN(Cc2ccc3c(c2)OCO3)CC1 ?
TEAD-YAP block: 3.0; FBW7 activator: -0.2; GPR151 ag: 0.0; MITF primary: 59.2*; MITF inh conf: -9.3; AS interf ctr: -5.6

Results for Cc1cc(Br)ccc1OCCn1cncn1 ?
TEAD-YAP block: 3.0; FBW7 activator: 0.0; GPR151 ag: 1.6; MITF primary: 68.1*; MITF inh conf: 9.4; AS interf ctr: 11.9

What do the screens show for `Cc1nc(NCC(C)C)c2c3c(sc2n1)CCCC3`?
TEAD-YAP block: 4.8; FBW7 activator: 0.0; GPR151 ag: 1.1; MITF primary: 52.0*; MITF inh conf: 12.2; AS interf ctr: 17.0

What do the screens show for `Cc1ccsc1/C=N/NC(=O)c1nnn(-c2nonc2N)c1CN(C)C`?
TEAD-YAP block: -0.4; FBW7 activator: 0.2; GPR151 ag: 0.0; MITF primary: 9.5
